Screens as filed in PubChem BioAssay.
CtBP-E1A inh – inhibitors of CtBP/E1A interaction. AlphaScreen GST-E1A/His-CtBP binding, 1536-well; stronger effect = lower value. activity change, % (no concentration beside the values). 0.49% of 340,000 active. AID 651724; in the data active = activity change below about -65%; inconclusive = mostly about -30% to -63%
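GST-E1A and His-tagged CtBP (125 nM each as 5X stock) were preincubated with pin-transferred compound for 2 h at 37 °C in the dark, then glutathione donor and nickel acceptor beads were added for 1 h before AlphaScreen reading.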
RORg inh – ROR gamma (mouse) transcription inhibition; Drosophila S2 Gal4-RORgamma UAS-luciferase reporter, 20 h; Potency, µM (highest dose often 53.6 µM), inactives show at the highest dose activity change, negative = inhibition, most hits filed as inhibitors; P51450; 5.4% of 310,000 active; AID 2551; also: potency is read from the fitted curve at half-maximal effect; nearly all actives have a fitted effect of over 60% in size
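Stable Schneider cell line, Gal4 DNA-binding domain fused to ROR gamma, UAS-luciferase. Cmpd 1 hr RT → CuSO4 700 uM final → 20 hr RT → luciferase reagent 10 min → luminescence.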
Six1-Eya2 inh – inhibitors of human Six1/Eya2 interaction | Q15475+O00167 | activity change, % (concentration not given with the values) | AlphaScreen GST-Six1/His-Eya2 binding, biochemical; stronger effect = lower value | 0.56% of 360,000 active; in the data active = activity change below about -65%; inconclusive = mostly about -30% to -63%
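AlphaScreen with GST-Six1 and His-Eya2 (5X mix: 250 nM and 500 nM), glutathione donor and nickel acceptor beads; buffer 50 mM Tris pH 8.0, 300 mM NaCl, 1 mM TCEP; 1 h at 37 C in the dark.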
VP16 counter – inhibits Gal4-VP16 luciferase reporter, ROR gamma counter-screen; Drosophila S2 Gal4-VP16 UAS-luciferase, luminescence, 20 h; Potency, µM (highest dose often 53.6 µM), for the others: top-dose activity, negative = inhibition, hits mostly inhibitors; 3.5% of 310,000 active;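 also: Gal4-VP16 expression switched on by copper sulfate through the metallothionein promoter; potency is read from the fitted curve at half-maximal effect; nearly all actives have a fitted effect of over 50% in size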
PKM2 act – activators of human pyruvate kinase M2 | AID 1631 | Potency, µM (titrated, usually from 57.5 µM), for inactives: at the highest dose activation, most hits filed as activators | 0.34% of 260,000 active | purified PKM2, Kinase-Glo ATP luminescence, activation; response scale: 0% is enzyme alone, no compound; also: potency is read from the fitted curve at half-maximal effect; nearly all actives have a fitted effect of over 55% in size
Target sequence (P14618 whole entry, looked up): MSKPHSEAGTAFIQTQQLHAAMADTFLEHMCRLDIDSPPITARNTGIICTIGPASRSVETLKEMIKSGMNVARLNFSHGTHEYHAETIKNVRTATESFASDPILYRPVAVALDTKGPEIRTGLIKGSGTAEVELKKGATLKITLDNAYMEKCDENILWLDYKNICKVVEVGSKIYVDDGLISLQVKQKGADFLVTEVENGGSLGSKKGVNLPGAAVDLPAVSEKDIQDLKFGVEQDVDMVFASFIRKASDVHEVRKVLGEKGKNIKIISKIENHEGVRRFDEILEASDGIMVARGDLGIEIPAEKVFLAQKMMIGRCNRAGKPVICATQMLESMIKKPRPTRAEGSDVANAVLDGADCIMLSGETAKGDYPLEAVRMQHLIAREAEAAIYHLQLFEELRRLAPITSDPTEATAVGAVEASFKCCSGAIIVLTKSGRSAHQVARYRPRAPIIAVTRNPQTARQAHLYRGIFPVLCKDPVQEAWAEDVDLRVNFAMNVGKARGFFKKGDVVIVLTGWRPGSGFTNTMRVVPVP
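Purified hPK-M2 (>95%) run at intermediate activity with 0.1 mM ADP and 0.5 mM PEP in 50 mM imidazole pH 7.2, KCl, MgCl2; 1 h room temperature. ATP formed read by Kinase-Glo luminescence; normalized to uninhibited and no-enzyme controls.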
* = called active by the depositor; ? = inconclusive; . = no result given; [ ] = another dose, or the depositor's remark. Sampled rows, rich in hits. Any-hit rate of the full collection: about 5.6%. Unless noted, calls follow the shape of the dose curve; as a rule, active = well fitted curve in the direction sought with a large enough effect; inconclusive = small, poorly fitted or top-dose-only effect, or another doubt; inactive = no such curve, though single readings can be large; an effect the other way counts as inactive or inconclusive. % is scaled to controls: 0 for no effect and ±100 for the full control effect.

SMILES	CtBP-E1A inh	RORg inh	Six1-Eya2 inh	VP16 counter	PKM2 act
CCc1cccc(C)c1NC(=S)N(CCOC)C(C)c1ccco1 (stereo not drawn)	0	10µM*	-2	0%	-1%
CC(C)NC(=S)N/N=C/c1cc(Br)ccc1O	-89*	5µM*	-82*	4.5µM*	0%
CCN(CC)c1ccc(CNCc2cccs2)cc1	-17	3%	-28	1%	-2%
Cc1ccccc1NC(=S)NCc1cccs1	3	?	6	?	-7%
CC(=O)C1=CN(Cc2ccccc2)CCC1=O	3	.	-4	.	.
O=C(CSc1ncccc1-c1nc2ccccc2[nH]1)NCc1ccco1	-20	-10%	?	0%	-1%
Cc1ccc(C(=O)O)cc1S(=O)(=O)N1CCCC1	4	0%	2	6%	3%
Cc1cc(NNC(=O)Nc2cccc(Cl)c2)nc2c1c(C)nn2C	.	?	.	11µM*	23%
Cn1cc(/C=N\NC(=O)c2cccs2)c2ccccc21	-7	8.9µM*	13	?	0%
COc1ccc(-n2c(=O)c3c4c(sc3n3c(=S)[nH]nc23)CCCC4)cc1	7	7.9µM*	4	13µM*	-12%
COc1ccccc1NC(=S)NCc1ccc(F)cc1	-4	32µM*	-24	?	6%
CN(CC(=O)Nc1ccccc1Sc1ccccc1)Cc1nc2ccccc2c(=O)[nH]1	-20	0.45µM*	0	3.5µM*	2%
Cc1ccc(O)c(C(=O)CC(=O)c2cccc(F)c2)c1	-3	7.9µM*	-6	7.1µM*	9%
CC[C@@]1(C(=O)OC)N[C@H](CN(C)C(=O)c2ccc(F)cc2)[C@@H]2C(=O)N(Cc3ccccc3)C(=O)[C@@H]21	25	.	19	.	.
Clc1cc2cccnc2c2ccccc12	18	6%	18	-7%	2%
CC(C)(C)c1nc(NC(=O)Nc2ccccc2)sc1Br	5	-30%	1	?	-7%
CCCCn1c(=O)[nH]c(=O)c2c1nc(-c1ccc([N+](=O)[O-])cc1)n2CC	8	11%	-6	0%	1%
CCOC(=O)C1CCCN(C/C(O)=C(\C#N)c2nc(-c3ccc(Cl)cc3)cs2)C1 (stereo not drawn)	-8	22µM*	-8	?	4%
CCn1cc([N+](=O)[O-])c(C(=O)N2N=C(c3ccc(O)c(OC)c3)CC2c2ccccc2O)n1 (stereo not drawn)	-11	?	-12	?	18µM*
CCCCc1nc2c(c3c1C[C@H](C)OC3)CN(S(=O)(=O)c1c(C)noc1C)CC2	.	.	.	.	-8%[11.5 µM]
CC(C)(C)c1ccc(C(=O)Nc2cccc3c(=O)[nH][nH]c(=O)c23)cc1	6	?	22	3.5µM*	5%
CCNC(=S)N(Cc1ccccc1)Cc1nc2ccccc2c(=O)[nH]1	8	6.3µM*	1	7.1µM*	1%
c1ccc(OCCOc2ccccc2-c2nnco2)cc1	4	3%	9	0%	-3%
CCC(CO)Oc1cc(NC(=O)c2ccccc2Cl)c2ncn(C(C)C)c2c1 (stereo not drawn)	0	.	2	.	.
O=C(Cn1nnc(-c2ccccc2)n1)N/N=C/c1cccc([N+](=O)[O-])c1O	?	1.8µM*	?	?	1%
SMILES	CtBP-E1A inh	RORg inh	Six1-Eya2 inh	VP16 counter	PKM2 act
COc1cc2cc(CN(CCc3cccc(C)c3)C(=S)NCCCN(C)C)c(=O)[nH]c2cc1OC	-16	-28%	-3	-9%	-2%
Cc1cccc(NC(=S)NNC(=O)CCn2nc(C)c([N+](=O)[O-])c2C)c1	-1	1.8µM*	2	0%	-6%
Cc1cccc(C(=O)c2cnc3ccccc3c2-c2ccccc2)c1	5	?	0	10µM*	-19%
Cc1ccc(NC(=S)N2CCCCCC2)c(C)c1	2	?	6	18µM*	-1%
N#Cc1ccsc1NC(=O)COC(=O)CCCSc1nc2ccccc2s1	-8	?	-14	5µM*	1%
Cc1cc(C)c2nc(Nc3nc(-c4ccccc4)cc(=O)[nH]3)nc(C)c2c1	-12	0.63µM*	0	2.2µM*	-4%
CCNC(=S)NNC(=O)c1cccs1	3	11µM*	7	-13%	-2%
O=C1CC(Sc2ncccn2)C(=O)N1c1ccccc1C(F)(F)F (stereo not drawn)	-4	4.5µM*	0	7.1µM*	23%
Oc1ccc(Br)cc1/C=N/n1c(COc2ccccc2)n[nH]c1=S	-9	10µM*	-3	?	.
Cc1nc(NC(=O)C(C)Oc2cccc(Cl)c2)sc1C(=O)N(C)C (stereo not drawn)	-1	37%	1	12%	2%
CCOc1ccccc1-c1ccc(C(=O)O)o1	.	-43%[96.6 µM]	.	-3%[96.6 µM]	.
CC(C)c1ccc(NC(=O)COC(=O)c2nn(C)c(=O)c3ccccc23)cc1	13	.	-1	.	.
Cc1ccc(-c2csc(NC(=O)CCNC(=O)c3ccco3)n2)cc1	-3	?	1	-14%	0%
CN1c2ccccc2-c2ccccc2S1(=O)=O	1	.	0	.	.
Cn1c(=O)c(C(=O)NCc2ccccc2Cl)c(O)c2ccccc21	-4	-11%[1.91 µM]	2	-8%	0%
Cc1ccc(/C=C2\Sc3ccccc3C2=O)s1	-10	11µM*	-28	?	-16%
C/C(=N\NC(=O)C1CC1(c1ccccc1)c1ccccc1)c1cccc([N+](=O)[O-])c1 (stereo not drawn)	-4	9%	3	-2%	1%
C[C@H]1CN([C@@H](C)CO)C(=O)c2cc(Br)cnc2O[C@@H]1CN(C)S(C)(=O)=O	-22	.	7	.	.
CC(C)C[C@H](NC(=O)c1nc[nH]c1C(=O)N[C@@H](CC(C)C)C(=O)OC(C)(C)C)C(=O)OC(C)(C)C	2	?	1	11µM*	-1%
COc1cccc2cc(C(C)N(CCCN3CCOCC3)C(=S)Nc3cccc(C)c3C)oc12 (stereo not drawn)	-7	11µM*	11	-8%[10 µM]	-8%
CS(=O)(=O)c1ccc(Cn2c3c(c4cc(F)cc(F)c42)CCC[C@H]3CC(=O)O)cc1	.	30%	.	?	.
O=CN(Cc1nc2ccccc2[nH]1)c1ccc(C(=O)O)cc1	1	.	12	.	.
COc1ccc(Oc2nc(-c3ccccn3)nc3ccccc23)cc1	-66*	0.4µM*	-86*	2.5µM*	-11%
Oc1cc2c(cc1CN1CCc3ccccc3C1)OCO2	-19	-30%	-12	18%	?
COc1ccc(-c2nc(NC(=O)c3[nH]c(C)c(C(C)=O)c3C)sc2C)cc1	-2	32%	-15	-7%	7.9µM*
CCC(=O)Nc1nc2ccccc2n1Cc1ccccc1	4	0.71µM*	1	2.2µM*	-10%
COc1cc2cc(CN(CCc3cccc(C)c3)C(=S)NCCCN3CCOCC3)c(=O)[nH]c2cc1OC	?	7.1µM*	-9	?	-20%
Cc1nn2c(NCc3ccccn3)c3c(nc2c1-c1ccccc1)CCC3	-9	0.1µM*	-5	0.56µM*	-1%
CCOc1ccc(NS(=O)(=O)c2ccc(-c3ccc(=O)[nH]n3)o2)cc1	-25	16%	-10	5%	.
